Data: PubChem BioAssay AID1159580 (chemical genetic matrix, 2015)
About 2,000 (36%) of roughly 5,500 compounds were called active. Roughly 18% stayed inconclusive and do not appear here. Rule as the data show it: active = normalized growth mostly below about 0.91 (no sharp cut-off); inconclusive = no clear call, values can overlap the other calls; inactive = mostly above about 0.92. This is one part of the list.

Test: chemical genetic growth profiling, strain panel (AID 1159580);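 also: tested at 20 µM; growth read once vehicle control cultures reached saturation at 30 °C; 1 = growth at the plate median or of vehicle wells; lower values mean less growth of the strain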
Details: S. cerevisiae deletion strains, growth OD

Measured: normalized growth

C/C=C(/C)C(=O)O[C@@H]1Cc2c(ccc3ccc(=O)oc23)OC1(C)C
inactive: locus YBR021W, strain FUR4, stronger effect = lower value 1.08 | locus YBR229C, strain ROT2, stronger effect = lower value 0.984 | locus YCL029C, strain bik1, stronger effect = lower value 1.01 | locus YDL035C, strain GPR1, stronger effect = lower value 0.974 | locus YDL074C, strain BRE1, stronger effect = lower value 0.976 | locus YDL101C, strain DUN1, stronger effect = lower value 1.01 | locus YDL134C, strain PPH21, stronger effect = lower value 0.947 | locus YDL185W, strain tfp1, stronger effect = lower value 1.01 | locus YDL192W, strain arf1, stronger effect = lower value 0.977 | locus YDR101C, strain arx1, stronger effect = lower value 1.03 | locus YDR150W, strain NUM1, stronger effect = lower value 0.934 | locus YDR162C, strain NBP2, stronger effect = lower value 0.927 | locus YDR318W, strain mcm21, stronger effect = lower value 0.962 | locus YDR388W, stronger effect = lower value 0.996 | locus YDR502C, strain sam2, stronger effect = lower value 1.03 | locus YEL061C, strain CIN8, stronger effect = lower value 0.95 | locus YER110C, stronger effect = lower value 1 | locus YER155C, strain BEM2, stronger effect = lower value 1 | locus YER167W, strain BCK2, stronger effect = lower value 0.978 | locus YGL078C, strain dbp3, stronger effect = lower value 0.991 | locus YGL086W, strain mad1, stronger effect = lower value 1.02 | locus YGL248W, strain PDE1, stronger effect = lower value 0.966 | locus YGR078C, strain PAC10, stronger effect = lower value 0.987 | locus YGR135W, strain pre9, stronger effect = lower value 0.97 | locus YGR252W, strain gcn5, stronger effect = lower value 1.05 | locus YHR030C, strain SLT2, stronger effect = lower value 0.992 | locus YHR079C, strain IRE1 (second series), stronger effect = lower value 0.987 | locus YHR094C, strain hxt1, stronger effect = lower value 0.989 | locus YHR129C, strain ARP1, stronger effect = lower value 0.973 | locus YHR200W, strain rpn10, stronger effect = lower value 1.01 | locus YIL066C, strain RNR3, stronger effect = lower value 0.979 | locus YIL073C, strain SPO22, stronger effect = lower value 0.96 | locus YIL125W, strain kgd1, stronger effect = lower value 1 | locus YIR030C, strain dcg1, stronger effect = lower value 0.989 | locus YJL095W, strain BCK1, stronger effect = lower value 0.937 | locus YJL134W, strain LCB3, stronger effect = lower value 0.985 | locus YJL168C, strain set2, stronger effect = lower value 1 | locus YJL187C, strain SWE1 (second series), stronger effect = lower value 0.984 | locus YJR043C, strain POL32, stronger effect = lower value 1.01 | locus YJR075W, strain HOC1, stronger effect = lower value 0.99 | locus YKL009W, strain mrt4, stronger effect = lower value 0.987 | locus YKL068W, stronger effect = lower value 0.983 | locus YKL085W, strain MDH1 (second series), stronger effect = lower value 0.978 | locus YKL085W, strain MDH1, stronger effect = lower value 0.978 | locus YKL190W, strain CNB1, stronger effect = lower value 0.935 | locus YKR001C, strain vps1, stronger effect = lower value 0.998 | locus YLR039C, strain RIC1, stronger effect = lower value 0.792 | locus YLR058C, strain SHM2, stronger effect = lower value 0.97 | locus YLR102C, strain apc9, stronger effect = lower value 0.99 | locus YLR262C, strain YPT6, stronger effect = lower value 0.761 | locus YLR268W, strain sec22, stronger effect = lower value 1 | locus YLR330W, strain CHS5, stronger effect = lower value 0.989 | locus YLR342W, strain FKS1 (second series), stronger effect = lower value 0.987 | locus YLR371W, strain rom2, stronger effect = lower value 1 | locus YLR418C, strain cdc73, stronger effect = lower value 1.06 | locus YML016C, strain PPZ1, stronger effect = lower value 0.987 | locus YML032C, strain rad52, stronger effect = lower value 0.969 | locus YML124C, strain tub3, stronger effect = lower value 0.982 | locus YMR078C, strain ctf18, stronger effect = lower value 0.985 | locus YMR223W, strain ubp8, stronger effect = lower value 0.974 | locus YMR307W, strain GAS1, stronger effect = lower value 0.716 | locus YNL067W, strain RPL9B, stronger effect = lower value 0.951 | locus YNL153C, strain GIM3, stronger effect = lower value 0.996 | locus YNL233W, strain BNI4, stronger effect = lower value 1 | locus YNL250W, strain rad50, stronger effect = lower value 0.981 | locus YNL271C, strain bni1, stronger effect = lower value 0.989 | locus YNL298W, strain CLA4, stronger effect = lower value 0.984 | locus YNL307C, strain MCK1, stronger effect = lower value 1 | locus YNR052C, strain pop2, stronger effect = lower value 0.915 | locus YOL012C, strain htz1 0.999 | locus YOL147C, strain pex11, stronger effect = lower value 0.99 | locus YOR061W, strain CKA2, stronger effect = lower value 0.974 | locus YOR069W, strain VPS5, stronger effect = lower value 0.975 | locus YOR136W, strain idh2, stronger effect = lower value 1.03 | locus YOR144C, strain elg1, stronger effect = lower value 0.992 | locus YOR184W, strain ser1, stronger effect = lower value 0.932 | locus YOR316C, strain cot1, stronger effect = lower value 0.987 | locus YPL241C, strain CIN2, stronger effect = lower value 0.953 | locus YPR119W, strain clb2, stronger effect = lower value 0.976 | locus YPR141C, strain kar3, stronger effect = lower value 0.981 | locus YPR163C, strain tif3, stronger effect = lower value 0.987 | locus YPR167C, strain met16, stronger effect = lower value 0.98 | strain wtn01, stronger effect = lower value 1.04
